In PubChem BioAssay (NCATS):
Results filed as inconclusive are left out. Activity calls are given as the source filed them. Calls follow the shape of the dose curve; as a rule, active = well fitted inhibition curve with a large enough effect; inconclusive = small, poorly fitted or top-dose-only effect; inactive = flat fitted curve, though single readings scatter.

These compounds were tested against Aldehyde dehydrogenase, mitochondrial (Homo sapiens) (UniProt P05091) (assay: qHTS for Inhibitors of the Aldehyde Dehydrogenase Family (ALDH2) Primary screen (AID 2061308; also: nearly all actives have a fitted effect of over 55% in size;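 as to activity change, negative = inhibition: plate controls were vehicle for no effect and reference inhibitor for full effect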)). Details: ALDH2 enzyme inhibition qHTS, 1536-well; series mostly up to 56 µM; activity change, negative = inhibition: at the top concentration.
Potency is read from the fitted curve at half-maximal effect.

SMILES | activity change, negative = inhibition | Potency
O=C(O)c1ccc(-c2noc(-c3ccc(Cl)cc3)n2)cc1 | -0.81% (inactive) | –
Cc1nnc(-c2cnn(C)c2N)n1CCCc1ccncc1 | 11.8% (inactive) | –
CCC(=O)NC(c1cc(Cl)c2ccccc2c1O)C1CC1 (stereo not given) | -25.3% (inactive) | –
Cn1c2cc(Br)sc2c2cnn(Cc3c(F)cccc3Cl)c(=O)c21 | -0.603% (inactive) | –
CC(CN1c2ccccc2Sc2ccc(S(=O)(=O)N(C)C)cc21)N(C)C (stereo not given) | -17.6% (inactive) | –
O=C(O)c1ccc(-c2noc(-c3ccc(F)cc3)n2)cc1 | 3.47% (inactive) | –
CNc1nc(Nc2ccc(C(=O)N3CCOCC3)cc2OC)nc2[nH]cc(Cl)c12 | -15.5% (inactive) | –
COc1cccc(Nc2ccc(N3CCN(C(C)=O)CC3)cc2)c1OC | 3.58% (inactive) | –
Cc1ccc(-c2ccc(CNc3nc(-c4ccccc4C(C)C)nc4ccsc34)cc2)cn1 | -3.81% (inactive) | –
C=C1CCC2C(C)(CO[C@@H]3O[C@H](CO)[C@@H](O)[C@H](O)[C@H]3O)C(O)CCC2(C)C1C(=O)CC1=CCOC1=O (stereo not given in full) | -5.21% [at 28 µM] (inactive) | –
FC(F)(F)c1ccccc1-c1nc(NCc2ccc(-c3cccnc3)cc2)c2sccc2n1 | -0.0639% (inactive) | –
CCCn1c(-c2ccc(F)cc2)nc2c(N3CCN(CCn4ccnc4)CC3)nc(C)nc21 | 2.53% (inactive) | –
O=C(O)c1ccc(-c2noc(-c3ccc(C(F)(F)F)cc3)n2)cc1 | -10.5% (inactive) | –
CN1CCc2ccc3c4c2[C@]1(C)Cc1cccc(c1-4)OCO3 | -21.4% (inactive) | –
Cc1ccc(-c2ccc(=O)n(CC(=O)NCCc3ccccc3)c2)cc1 | -0.605% (inactive) | –
O=C(NC(c1ccco1)c1cc(Cl)c2cccnc2c1O)c1cccs1 (stereo not given) | -27.5% (inactive) | –
O=C(O)c1cccc(-c2noc(-c3ccc(Cl)cc3)n2)c1 | 12.3% (inactive) | –
CCOc1ccc(CCNC(C)=O)cc1OCC | -14.2% (inactive) | –
Fc1ccccc1-c1nc(-c2ccccc2)no1 | 6.94% (inactive) | –
COc1cc(OC)c(C(CC(=O)N2CC(C)CC(C)C2)c2ccc3c(c2)OCO3)c(OC)c1 (stereo not given) | -22.1% [at 114 µM] (inactive) | –

SMILES | activity change, negative = inhibition | Potency
C=C1C(=O)OC2/C=C(\CO)CC/C=C(\C=O)C(O)C(OC(=O)C(C)CC)C12 (stereo not given) | -2.9% (inactive) | –
FC(F)(F)c1cc(Cl)cc(-c2ccc(CNc3nc(-c4ccccc4C(F)(F)F)nc4ccccc34)cc2)c1 | -13.6% (inactive) | –
CC1=CC2=C(C)C(=O)[C@](C)(O)[C@H](O)C2=CO1 | -17.1% (inactive) | –
CC(C)(C)OC(=O)N1CCN(c2ccc(NCc3ccoc3-c3ccc(C#N)cc3)cc2)CC1 | -13.7% (inactive) | –
COc1ccc(C2Nc3ccccc3C(=O)N2Cc2ccccc2)cc1OCc1ccc(NC(C)=O)cc1 (stereo not given) | -18.7% (inactive) | –
C=C1/C(=C/C=C2\CCC[C@@]3(C)C2CCC3[C@H](C)/C=C/[C@@H](O)C2CC2)C[C@@H](O)C[C@@H]1O (stereo not given in full) | -7.17% (inactive) | –
O=C(O)c1cccc(-c2noc(-c3ccc(F)cc3)n2)c1 | -4.93% (inactive) | –
COc1ccc(C(=O)NC(c2ccco2)c2cc(Cl)c3cccnc3c2O)cc1 (stereo not given) | -9.43% (inactive) | –
N#Cc1ccc(S(=O)(=O)Nc2cnccc2C(=O)Nc2nc(-c3ccccc3)cs2)cc1 | 9.86% (inactive) | –
NC(Cc1c[nH]c2ccc(O)cc12)C(=O)O (stereo not given) | -4.33% (inactive) | –
CC(=O)NC(c1cc(Cl)c2ccccc2c1O)C1CC1 (stereo not given) | -17.3% (inactive) | –
COc1cccc(CNc2ccc(S(=O)(=O)Nc3ccccn3)cc2)c1O | 12.3% (inactive) | –
O=C(NCCc1ccc(O)c(O)c1)c1cc2sccc2n1Cc1ccccc1 | -24% (inactive) | –
CS(=O)(=O)c1cccc(-c2csc(N3CCC(C(N)=O)CC3)n2)c1 | 3.35% (inactive) | –
O=C(Nc1cncc(-c2ccncc2)c1)c1cccs1 | -7.32% (inactive) | –
Cc1ccnc(NC(=S)N2CCN(c3cccc(C(F)(F)F)n3)CC2)c1 | 7% (inactive) | –
O=C(Nc1nnc(-c2ccncc2)s1)Nc1ccc(Cl)c2ccccc12 | -0.427% (inactive) | –
C=C1/C(=C/C=C2\CCC[C@]3(C)[C@@H]([C@H](C)/C=C/[C@@H](C)C(C)C)CC[C@@H]23)C[C@@H](O)C[C@@H]1O | -3.16% (inactive) | –
COc1cccc(-c2nc(-c3cccc(C(=O)O)c3)no2)c1 | -7.16% (inactive) | –
CC(C)(C)OC(=O)N1CCN(c2ccc(NCc3ncc(-c4ccc(C#N)cc4)o3)cc2)CC1 | – | 1120 nM (active)
